Test results as given in ChEMBL document CHEMBL1157539, “Thousands of chemical starting points for antimalarial lead identification” (Nature, 2010).

Legend:
Assay type in all cases: functional
Plasmodium falciparum [1] = assay: GSK_TCMDC: Inhibition of Plasmodium falciparum 3D7 in whole red blood cells, using parasite LDH activity as an index of growth. Test compounds present at 2uM
Plasmodium falciparum [2] = assay: GSK_TCMDC: Inhibition of Plasmodium falciparum Dd2 in whole red blood cells, using parasite LDH activity as an index of growth. Test compounds present at 2uM
HepG2 = assay: GSK_TCMDC: Percent inhibition of human HepG2 cell line. Test compounds present at 10uM.

Row | Compound | Inhibition (Plasmodium falciparum [1]) [%] | Inhibition (Plasmodium falciparum [2]) [%] | Inhibition (HepG2) [%]
1 | COC(=O)C(C)(C)Cc1c(SC(C)(C)C)c2cc(C(C)C)ccc2n1Cc1ccc(Cl)cc1 | 96 | 96 | 0
2 | Fc1ccc2[nH]c(-c3ccc(-c4ccc(CNCC5CCCO5)cc4)s3)nc2c1.O=C(O)C(F)(F)F (stereo not drawn) | 100 | 99 | 30
3 | CN1CCC[C@H]1COc1ccc(CN2CC[C@H](NC(=O)c3ccc(Cl)c(Cl)c3)C2)c2ccccc12.O=C(O)C(F)(F)F | 100 | 98 | 47
4 | Cc1cc(N[C@@H](CC(C)C)C(=O)NCCCOC(C)C)nc(NCCc2ccc(F)cc2)n1.O=C(O)C(F)(F)F | 87 | 19 | 5
5 | Cc1ccccc1C1CCN(C2CCC(NC(=O)/C=C/c3ccc(F)cc3)CC2)CC1 (stereo not drawn) | 87 | 30 | 61
6 | NC1=NC(c2ccccc2)(c2ccccc2)C(=O)N1CC1CCC1.O=CO | 96 | 74 | 17
7 | COc1cccc(C(=O)Nc2ccc(Oc3ccc(Cl)cc3)cc2)c1 | 92 | 0 | 33
8 | Cc1cc(Nc2ccc(C(C)(C)C)cc2)c2[nH]ncc2n1.Cl | 83 | 63 | 31
9 | OC1(C(F)(F)F)CC(c2ccccc2)=NN1c1nncc(-c2ccccc2)n1 (stereo not drawn) | 99 | 3 | 0
10 | CCC1(C)N=C(N)N=C(N)N1c1ccccc1.Cl (stereo not drawn) | 98 | 0 | 6
11 | O=C(Cc1c[nH]cn1)Nc1ccc(-c2cccc(-c3nc4cc(C(F)(F)F)ccc4[nH]3)c2)cc1 | 100 | 95 | 20
12 | Cc1cccc2nc(-c3cccc(-c4ccc(CNCc5cccc(N)c5)cc4)c3)[nH]c12.O=C(O)C(F)(F)F | 100 | 93 | 19
13 | CCN(CC)CCn1c2ccccc2c2ccc(C(=O)Nc3ccc4sc(C)nc4c3)cc21.Cl | 84 | 26 | 97
14 | O=c1cc(NCCCN(Cc2cc3c(Cl)cc(Cl)cc3[nH]2)Cc2cc3c(Cl)cc(Cl)cc3[nH]2)[nH]c2ccccc12 | 87 | 80 | 23
15 | CC(C)CN(C)Cc1ccc(-c2ccc(-c3nc4ccccc4[nH]3)s2)cc1 | 97 | 76 | 8
16 | O=C(Cc1n[nH]c(=O)c2ccccc12)Nc1cccc(C(=O)Nc2cccc(C(F)(F)F)c2)c1 | 97 | 90 | 0

Row | Compound | Inhibition (Plasmodium falciparum [1]) [%] | Inhibition (Plasmodium falciparum [2]) [%] | Inhibition (HepG2) [%]
17 | Cc1[nH]c(C)c(-c2csc3ccccc23)c(=O)c1Cl | 97 | 75 | 7
18 | OC(c1nnc(S)n1-c1ccccc1)C(O)c1nnc(S)n1-c1ccccc1 (stereo not drawn) | 92 | 89 | 18
19 | CN(/N=C/C=C/c1ccc(Cl)cc1)c1nc(NCCc2ccc(O)cc2)nc(N2CCNCC2)n1 | 92 | 69 | 14
20 | COc1cc(Nc2ccnc3cc(-c4ccccn4)ccc23)cc(OC)c1OC.Cl | 91 | 0 | 0
21 | CN(C)c1nc(NN=Cc2cc(Cl)ccc2O)nc(Nc2ccc(F)cc2)n1 | 94 | 46 | 32
22 | COc1ccc2c(NN=Cc3ccccn3)ccnc2c1 | 100 | 96 | 14
23 | COc1cc2ccccc2c(OC)c1CCNCCCCNCCc1c(OC)cc2ccccc2c1OC.CS(=O)(=O)O | 99 | 30 | 100
24 | CCc1ccc(C2CCN(CCCCNC(=O)c3ccc(NC(=O)c4ccc(Cl)cc4)cc3)CC2)cc1 | 100 | 63 | 15
25 | Oc1ccc(-c2cc(-c3ccc(O)cc3)nc(-c3ccccc3)n2)cc1 | 96 | 97 | 0
26 | O=C(Nc1n[nH]c2nc(-c3ccco3)c(Br)cc12)c1ccc(CN2CCCC2)cc1.O=C(O)C(O)C(O)C(=O)O | 100 | 53 | 1
27 | COc1ccc(-c2nc3cccnc3n2CC(=O)Nc2c(C)cc(C)cc2C)c(OC)c1 | 91 | 21 | 77
28 | Cc1ccc(C(=O)NC2C(=O)NC2c2ccccc2)c(C)c1 (stereo not drawn) | 90 | 0 | 7
29 | CCCC(=O)Nc1ccc(OCCCCN(CC(C)(C)C)c2ccc(C#N)c(C(F)(F)F)c2)cc1 | 83 | 69 | 9
30 | CN(C)c1cccc2c1nc(-c1ccco1)n2CC1CCCN1.O=C(O)C(F)(F)F (stereo not drawn) | 86 | 46 | 0
31 | COc1ccc2nccc([C@@H](O)CN3CCC(NCc4cc5cccc(OCc6ccccc6)c5[nH]4)CC3)c2c1 | 100 | 40 | 13
